Measured values taken from PubChem BioAssay (NCATS).
“And” between values parts separate entries of the source, which are not always exact repeats. Equal values may be shown once. Unmarked numbers belong to inactive results. Results filed as inconclusive are left out. Entries that show only a call come without a potency. The source made the active and inactive calls. Unless noted, calls come from the whole dose curve; as a rule, active = well fitted curve in the direction sought with a large enough effect; inconclusive = small, poorly fitted or top-dose-only effect, or another doubt; inactive = no such curve, though single readings can be large; an effect the other way counts as inactive or inconclusive.

How the values were obtained:
[1] = Validation of Assay for Modulators of Lamin A Splicing (AID 1459; active = well fitted curve in the direction sought with a large enough effect in the signal ratio; the % refers to the signal ratio;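 note: cells exposed to compound for two days before reading; ratio rise marks activators and ratio drop marks inhibitors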)
Method in brief: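 S3 HeLa stably expressing lamin A-EGFP splicing minigene and DsRed2, 600 cells/well in Opti-MEM with 2% FBS, treated 48 h at 37C; laser-scanning cytometry gives GFP/RFP total intensity ratio; ancitabine positive control, 0.5% DMSO vehicle.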

[2] = target: DNA repair nuclease/redox regulator APEX1 (Homo sapiens) (UniProt P27695); test: qHTS Validation Assay for Inhibitors of the Human Apurinic/apyrimidinic Endonuclease 1 (APE1) (AID 1705;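 note: TAMRA fluorescence gain over two minutes as APE1 cuts a quenched THF abasic duplex; series mostly up to about 57 µM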)
DNA repair nuclease/redox regulator APEX1 (Homo sapiens), sequence (P27695 whole entry, looked up): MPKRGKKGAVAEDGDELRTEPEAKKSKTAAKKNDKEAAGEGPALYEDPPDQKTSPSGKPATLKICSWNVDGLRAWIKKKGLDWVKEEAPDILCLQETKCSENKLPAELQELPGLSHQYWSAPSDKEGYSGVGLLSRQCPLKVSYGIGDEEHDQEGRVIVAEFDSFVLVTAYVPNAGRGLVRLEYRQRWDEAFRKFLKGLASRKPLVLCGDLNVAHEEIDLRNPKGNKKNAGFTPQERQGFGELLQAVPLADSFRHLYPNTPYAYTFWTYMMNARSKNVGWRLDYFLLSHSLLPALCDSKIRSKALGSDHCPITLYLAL
Method in brief: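 Fluorogenic double-stranded THF abasic-site substrate (5'-TAMRA/3'-BHQ-2), 50 nM final. Enzyme preincubated with compound 15 min at room temperature, then substrate added. Kinetic fluorescence (ex 525/em 598 nm) read three times at 60 s intervals; activity taken as third-minus-first read difference.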

[3] = Counterscreen for APE1 Inhibitors: Fluorescent Dye Displacement Validation Assay (AID 1707)
Method in brief: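 Assay buffer: Tris-HCl pH7.5 with 50mM NaCl, 2 mM MgCl2, 0.01% Tween-20. Dye 250 nM, duplex 50 nM final. Readout: decrease in ThO endpoint fluorescence, 480 nm excitation, 540 nm emission.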

[4] = target: Endonuclease 4 (Escherichia coli (strain K12)) (UniProt P0A6C1); test: Counterscreen for APE1 Inhibitors: qHTS Validation Assay for Inhibitors of Endonuclease IV (AID 1708)
Method in brief: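 Enzymatic AP-site incision assay using a double-stranded THF substrate labelled with TAMRA and BHQ-2; released fluorescence signals activity. Enzyme 2 nM, substrate 50 nM, 15 min compound preincubation.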

[5] = qHTS for differential inhibitors of proliferation of Plasmodium falciparum line 3D7 (AID 1876); note: potency is the fitted concentration of half-maximal effect
[6] = qHTS for differential inhibitors of proliferation of Plasmodium falciparum line D10 (AID 1877);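 note: parasites grown with compound for 72 h before DNA staining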; note: potency is the fitted concentration of half-maximal effect
[7] = qHTS for differential inhibitors of proliferation of Plasmodium falciparum line Dd2 (AID 1882); conditions: Potency: Plasmodium falciparum Dd2 proliferation inhibition; note: nearly all actives have a fitted effect of over 65% in size; note: potency is the fitted concentration of half-maximal effect
Method in brief: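 SYBR Green I DNA fluorescence read-out, ex 485/em 535 nm. Signals were normalized to 0.29 uM artemisinin and DMSO wells, then corrected using vehicle-only plates flanking each stack. Parasite growth ran 72 h in erythrocytes before lysis.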

[8] = qHTS for differential inhibitors of proliferation of Plasmodium falciparum line HB3 (AID 1886); conditions: Potency: Plasmodium falciparum HB3 proliferation inhibition;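 note: parasites grown with compound for 72 h before SYBR Green readout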; note: potency is the fitted concentration of half-maximal effect
[9] = target: Ferritin light chain (Equus caballus) (UniProt P02791); test: qHTS Validation Assay for Identification of Novel General Anesthetics (AID 2323); note: series mostly up to about 77 µM
Ferritin light chain (Equus caballus), sequence (P02791 2-175 limits assumed): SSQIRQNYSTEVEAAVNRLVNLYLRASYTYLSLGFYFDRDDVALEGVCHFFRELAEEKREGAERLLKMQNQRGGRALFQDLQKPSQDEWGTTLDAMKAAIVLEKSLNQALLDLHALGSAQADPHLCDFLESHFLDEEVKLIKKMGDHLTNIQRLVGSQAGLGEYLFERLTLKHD
Method in brief: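 Horse-spleen apoferritin (10 uM) in PBS with 50% saturated 1-aminoanthracene; compounds pin-transferred, 10 min at room temperature. Fluorescence read at 380/535 nm, normalized to free 1-AMA and 1-AMA/apoferritin values; four-parameter Hill fit.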

[10] = target: ATP-dependent DNA helicase Q1 (Homo sapiens) (UniProt P46063); test: qHTS Validation Assay for Inhibitors of RecQ-Like Dna Helicase 1 (RECQ1) (AID 2353)
ATP-dependent DNA helicase Q1 (Homo sapiens), sequence (P46063 whole entry, looked up): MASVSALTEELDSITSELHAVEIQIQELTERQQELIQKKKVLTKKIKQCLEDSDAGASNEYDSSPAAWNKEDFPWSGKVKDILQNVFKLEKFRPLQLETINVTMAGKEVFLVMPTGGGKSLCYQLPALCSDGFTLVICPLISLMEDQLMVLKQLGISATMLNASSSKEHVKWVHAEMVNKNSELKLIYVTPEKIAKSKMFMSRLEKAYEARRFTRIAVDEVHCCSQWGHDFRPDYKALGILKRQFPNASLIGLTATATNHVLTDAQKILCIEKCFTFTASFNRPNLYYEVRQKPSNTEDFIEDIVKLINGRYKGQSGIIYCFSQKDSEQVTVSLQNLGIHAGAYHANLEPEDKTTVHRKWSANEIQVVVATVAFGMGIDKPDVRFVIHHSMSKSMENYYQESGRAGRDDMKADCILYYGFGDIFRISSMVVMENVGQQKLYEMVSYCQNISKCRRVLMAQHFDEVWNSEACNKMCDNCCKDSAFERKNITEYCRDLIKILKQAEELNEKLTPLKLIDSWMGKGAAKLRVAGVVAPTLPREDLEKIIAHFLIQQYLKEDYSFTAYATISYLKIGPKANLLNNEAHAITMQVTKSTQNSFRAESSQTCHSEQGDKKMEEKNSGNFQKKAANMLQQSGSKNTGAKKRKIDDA
Method in brief: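 50 nM RECQ1T1 preincubated 15 min with compound in Tris pH 8.0 buffer with MgCl2, DTT, Tween-20 and 2.5 ug/ml poly(dI-dC); started with 200 nM TAMRA/BHQ-2 forked duplex and 2 mM ATP. Unwinding read as fluorescence (525/598 nm), two reads 2 h apart.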

[11] = Validation screen for small molecules that induce DNA re-replication in MCF 10A normal breast cells (AID 463097); note: nearly all actives have a fitted effect of over 60% in size
Method in brief: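 MCF 10A cells exposed to compound 48 hr at 37 C, 5% CO2, then Hoechst-stained 40 min. Laser-scanning imaging of nuclear DNA content (405 nm ex, 500-530 nm em); re-replication scored as rise in nuclei with elevated fluorescence intensity.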

[12] = Quantitative high throughput screen for delayed death inhibitors of the malarial parasite plastid, 96 hour incubation (AID 488745);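 note: luciferase-expressing P. falciparum in erythrocytes at 2% hematocrit and 0.1% parasitemia; series mostly up to about 29 µM; nearly all actives have a fitted effect of over 70% in size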
Method in brief: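 Growth of reporter-bearing P. falciparum in red cells is measured after 96 h with compound, covering two erythrocytic cycles. Luminescence from the integrated luciferase serves as the growth signal.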

[13] = target: M-phase phosphoprotein 8 (Homo sapiens) (UniProt Q99549); test: qHTS Validation Assay for Inhibitors for MPP8 Chromodomain Interactions with Methylated Histone Tails (AID 488949); note: top concentration of the series differs between compounds; nearly all actives have a fitted effect of over 55% in size
Method in brief: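 MPP8 (50 nM) was pre-bound to 50 nM biotinylated H3(1-18)K9me3 peptide in PBS pH 7.4 with 0.01% Tween-20. Compounds were then added for 30 min at room temperature, and complex disruption was read by AlphaScreen with streptavidin donor and nickel-chelate acceptor beads.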

[14] = target: Transient receptor potential cation channel subfamily V member 1 (Homo sapiens) (UniProt Q8NER1); test: HTS Assay for Compounds that Act as Enhancers of the Vanilloid Receptor 1 (AID 488979)
Transient receptor potential cation channel subfamily V member 1 (Homo sapiens), sequence (Q8NER1 whole entry, looked up): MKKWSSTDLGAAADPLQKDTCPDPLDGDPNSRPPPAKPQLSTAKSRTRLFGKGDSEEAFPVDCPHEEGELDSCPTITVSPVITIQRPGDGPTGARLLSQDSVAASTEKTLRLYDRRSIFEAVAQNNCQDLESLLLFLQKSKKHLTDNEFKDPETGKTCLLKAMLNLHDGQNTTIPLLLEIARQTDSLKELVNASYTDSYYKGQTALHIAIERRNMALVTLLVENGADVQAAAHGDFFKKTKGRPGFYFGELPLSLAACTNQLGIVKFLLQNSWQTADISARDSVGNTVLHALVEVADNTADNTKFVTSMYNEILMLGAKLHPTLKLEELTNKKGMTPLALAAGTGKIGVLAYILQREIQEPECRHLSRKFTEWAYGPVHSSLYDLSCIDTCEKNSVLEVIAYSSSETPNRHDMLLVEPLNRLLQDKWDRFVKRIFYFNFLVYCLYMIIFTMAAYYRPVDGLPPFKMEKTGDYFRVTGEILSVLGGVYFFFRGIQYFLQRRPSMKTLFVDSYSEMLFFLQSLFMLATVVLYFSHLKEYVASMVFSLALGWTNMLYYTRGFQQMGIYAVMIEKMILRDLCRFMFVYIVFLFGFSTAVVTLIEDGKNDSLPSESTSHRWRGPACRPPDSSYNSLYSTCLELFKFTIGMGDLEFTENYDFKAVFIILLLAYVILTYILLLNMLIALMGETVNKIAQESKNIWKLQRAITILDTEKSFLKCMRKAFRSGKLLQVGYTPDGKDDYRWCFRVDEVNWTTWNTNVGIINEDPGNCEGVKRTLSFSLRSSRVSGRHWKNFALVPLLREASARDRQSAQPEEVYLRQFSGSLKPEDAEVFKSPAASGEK
Method in brief: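 Calcium influx kinetics via Fluo-8 (480/520 nm) in TRPV1-expressing cells, 2000/well cultured overnight at 35.5C. Compound-alone read 3 min (agonist phase), followed by EC20 capsaicin challenge for 2 min (enhancer phase).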

[15] = target: Thyrotropin receptor (Homo sapiens) (UniProt P16473); test: qHTS Assay for Antagonists of the Thyroid Stimulating Hormone Receptor (AID 488980); note: series mostly up to about 58 µM
Thyrotropin receptor (Homo sapiens), sequence (P16473 whole entry, looked up): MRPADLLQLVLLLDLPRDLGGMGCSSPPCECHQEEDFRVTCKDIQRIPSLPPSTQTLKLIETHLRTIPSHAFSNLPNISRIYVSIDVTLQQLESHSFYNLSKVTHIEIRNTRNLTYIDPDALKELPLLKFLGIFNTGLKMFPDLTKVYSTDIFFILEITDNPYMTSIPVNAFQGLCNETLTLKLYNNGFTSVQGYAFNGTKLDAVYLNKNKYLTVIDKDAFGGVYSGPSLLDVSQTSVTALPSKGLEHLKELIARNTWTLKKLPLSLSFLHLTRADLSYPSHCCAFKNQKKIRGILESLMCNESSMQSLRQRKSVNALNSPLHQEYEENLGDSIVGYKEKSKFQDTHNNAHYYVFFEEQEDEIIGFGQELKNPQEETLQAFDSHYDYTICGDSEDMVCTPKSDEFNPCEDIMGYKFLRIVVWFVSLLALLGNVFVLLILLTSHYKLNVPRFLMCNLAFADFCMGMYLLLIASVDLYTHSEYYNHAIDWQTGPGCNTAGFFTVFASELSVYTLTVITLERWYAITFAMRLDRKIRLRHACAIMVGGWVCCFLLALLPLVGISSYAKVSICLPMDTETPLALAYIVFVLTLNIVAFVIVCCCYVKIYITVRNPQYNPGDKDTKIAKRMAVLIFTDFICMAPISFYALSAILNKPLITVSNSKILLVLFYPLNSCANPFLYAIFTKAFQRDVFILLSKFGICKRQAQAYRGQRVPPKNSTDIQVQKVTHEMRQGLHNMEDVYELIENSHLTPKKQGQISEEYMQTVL
Method in brief: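 TSHR-transfected HEK293 cells (2000/well) in HEPES-buffered HBSS with 70 uM RO 20-1724 were stimulated with 4 nM TSH (EC80, final) in the presence of compound. cAMP was measured by HTRF competition after lysis and 30 min at RT.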

[16] = target: Thyrotropin-releasing hormone receptor (Homo sapiens) (UniProt P34981); test: qHTS for Small Molecule Agonists and Allosteric Enhancers of Human TRH Receptor: Validation Screen for Agonists (AID 493127;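 active = calcium activation more than 3 SD above the typical response in the agonist read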;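 note: intracellular calcium rise by fluo-8 fluorescence before TRH EC20 addition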); conditions: TRH receptor agonist cell assay; at 2 µM; hits give high values
Thyrotropin-releasing hormone receptor (Homo sapiens), sequence (P34981 whole entry, looked up): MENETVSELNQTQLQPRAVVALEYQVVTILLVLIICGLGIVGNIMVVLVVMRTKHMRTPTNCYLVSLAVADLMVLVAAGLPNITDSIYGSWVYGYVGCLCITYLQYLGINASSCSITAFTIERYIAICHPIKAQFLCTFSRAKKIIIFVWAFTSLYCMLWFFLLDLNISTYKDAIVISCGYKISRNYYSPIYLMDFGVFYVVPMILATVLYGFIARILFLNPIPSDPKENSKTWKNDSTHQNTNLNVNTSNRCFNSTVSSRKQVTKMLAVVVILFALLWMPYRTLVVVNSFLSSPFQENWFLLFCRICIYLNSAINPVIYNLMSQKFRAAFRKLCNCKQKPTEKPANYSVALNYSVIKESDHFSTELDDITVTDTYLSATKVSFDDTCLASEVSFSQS
Method in brief: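 Gq-coupled calcium mobilization in TRHR cells after compound addition, monitored kinetically with fluo-8 dye on an FDSS reader.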

[17] = target: Galactokinase (Homo sapiens) (UniProt P51570); test: qHTS Validation Assay for Inhibitors of Human Galactokinase (GALK) (AID 493189)
Galactokinase (Homo sapiens), sequence (P51570 whole entry, looked up): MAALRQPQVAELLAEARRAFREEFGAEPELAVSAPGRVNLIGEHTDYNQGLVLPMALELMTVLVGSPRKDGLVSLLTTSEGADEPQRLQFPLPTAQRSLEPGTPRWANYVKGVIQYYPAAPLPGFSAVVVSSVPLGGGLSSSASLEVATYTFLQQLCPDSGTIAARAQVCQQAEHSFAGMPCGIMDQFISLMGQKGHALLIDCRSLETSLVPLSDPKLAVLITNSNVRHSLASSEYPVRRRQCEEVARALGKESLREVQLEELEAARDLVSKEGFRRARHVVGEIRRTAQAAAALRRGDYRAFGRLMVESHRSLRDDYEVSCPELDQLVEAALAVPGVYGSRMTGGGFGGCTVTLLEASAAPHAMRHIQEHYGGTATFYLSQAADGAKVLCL
Method in brief: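 GALK (5 nM) with 35 uM ATP and 100 uM galactose in HEPES pH 8.0 with MgCl2, NaCl, DTT and BSA. Reaction ran 1 h at room temperature. Residual ATP read by Kinase-Glo Plus luminescence.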

[18] = target: Voltage-gated inwardly rectifying potassium channel KCNH2 (Homo sapiens) (UniProt Q12809); test: qHTS Assay for Small Molecule Inhibitors of the Human hERG Channel Activity (AID 588834);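 note: lower thallium flux fluorescence means stronger hERG block; nearly all actives have a fitted effect of over 50% in size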; note: potency is the fitted concentration of half-maximal effect
Voltage-gated inwardly rectifying potassium channel KCNH2 (Homo sapiens), sequence (Q12809 whole entry, looked up): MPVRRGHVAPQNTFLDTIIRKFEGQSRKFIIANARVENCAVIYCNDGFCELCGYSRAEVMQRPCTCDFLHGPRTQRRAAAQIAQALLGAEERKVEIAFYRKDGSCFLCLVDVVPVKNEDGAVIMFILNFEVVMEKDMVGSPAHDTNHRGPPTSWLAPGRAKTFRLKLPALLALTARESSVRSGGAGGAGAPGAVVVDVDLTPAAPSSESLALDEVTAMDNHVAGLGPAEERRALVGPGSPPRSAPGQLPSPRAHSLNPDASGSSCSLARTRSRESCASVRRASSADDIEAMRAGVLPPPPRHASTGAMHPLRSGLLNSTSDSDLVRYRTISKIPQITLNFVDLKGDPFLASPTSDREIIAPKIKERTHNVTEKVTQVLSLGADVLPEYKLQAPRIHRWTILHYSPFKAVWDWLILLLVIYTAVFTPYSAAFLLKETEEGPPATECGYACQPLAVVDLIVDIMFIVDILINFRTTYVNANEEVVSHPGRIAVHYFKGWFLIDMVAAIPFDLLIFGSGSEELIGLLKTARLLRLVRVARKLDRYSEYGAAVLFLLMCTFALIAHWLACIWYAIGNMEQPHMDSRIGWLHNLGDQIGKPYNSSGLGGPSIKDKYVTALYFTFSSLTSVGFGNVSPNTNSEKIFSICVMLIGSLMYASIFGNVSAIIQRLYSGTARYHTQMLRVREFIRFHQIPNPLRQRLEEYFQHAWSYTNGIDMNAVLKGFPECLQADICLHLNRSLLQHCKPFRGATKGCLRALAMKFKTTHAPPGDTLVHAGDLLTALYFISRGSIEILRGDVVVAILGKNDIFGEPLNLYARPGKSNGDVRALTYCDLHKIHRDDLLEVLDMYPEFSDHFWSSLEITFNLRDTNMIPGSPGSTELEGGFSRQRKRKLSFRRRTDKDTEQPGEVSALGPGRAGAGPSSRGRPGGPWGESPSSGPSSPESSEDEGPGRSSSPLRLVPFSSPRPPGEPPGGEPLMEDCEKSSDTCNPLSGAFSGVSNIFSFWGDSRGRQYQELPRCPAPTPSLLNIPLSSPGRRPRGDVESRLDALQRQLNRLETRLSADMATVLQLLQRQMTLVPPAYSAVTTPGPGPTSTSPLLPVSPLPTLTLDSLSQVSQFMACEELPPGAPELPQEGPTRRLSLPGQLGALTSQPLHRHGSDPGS
Method in brief: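 U2OS cells BacMam-transduced with hERG, 2000 cells/well, compound ~10 min at 37 °C before stimulation buffer. FluxOR thallium flux fluorescence read kinetically on FDSS; decrease indicates block; AC50 from Hill fits.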

[19] = Quantitative high throughput screen for delayed death inhibitors of the malarial parasite plastid, 48 hour incubation (AID 488752); note: nearly all actives have a fitted effect of over 65% in size
Method in brief: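 One parasite generation (48 h, 37 C, 5% CO2) of luciferase-reporter P. falciparum in erythrocytes is run with test compound; decreased luminescence indicates inhibited growth.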

Row | Structure (SMILES) | outcome [1] | Potency [2] | Potency [3] | outcome [4] | Potency [5] | Potency [6] | Potency [7] | Potency [8] | outcome [9] | Potency [10] | outcome [11] | Potency [12] | Potency [13] | outcome [14] | outcome [15] | activation [16] [%] | outcome [17] | Potency [18] | Potency [19]
1 | C[C@H](Cc1ccccc1)Nc1ncnc2c1ncn2[C@@H]1O[C@H](CO)[C@H](O)[C@H]1O | inactive | inactive | inactive | inactive | inactive | inactive | inactive | inactive | inactive | inactive | inactive | inactive | inactive | inactive | inactive | -2.69 | inactive | inactive | –
2 | CC(C)(C)[C@]1(O)CCN2CC3c4ccccc4CCc4cccc(c43)[C@@H]2C1 (stereo partly specified) | inactive | inactive | inactive | – | 6.31 µM (active) and 3.55 µM (active) | 12.6 µM (active) and 11.2 µM (active) | 7.08 µM (active) and 14.1 µM (active) | 12.6 µM (active) and 6.31 µM (active) | – | inactive | – | – | inactive | – | inactive | – | inactive | 2000 nM (active) | –
3 | CC(=O)NCCc1ccc(O)c(O)c1 | inactive | inactive | inactive | inactive | – | – | inactive | – | inactive | inactive | inactive | inactive | – | inactive | inactive | 0.75 | inactive | inactive | inactive
4 | OC[C@H]1O[C@@H](n2cnc3c(NC4CCCC4)ncnc32)[C@H](O)[C@H]1O | inactive | inactive | inactive | inactive | inactive | inactive | inactive | inactive | inactive | inactive | inactive | inactive | inactive | inactive | inactive | -0.438 | inactive | inactive | inactive
5 | CN1C2CCC1CC(NC(=O)c1nn(C)c3ccccc13)C2 (stereo unspecified) | inactive | inactive | inactive | inactive | inactive | inactive | inactive | inactive | – | inactive | inactive | – | inactive | inactive | inactive | 0.75 | inactive | inactive | inactive
